SMILES strings stand for the structures. The whole screen tested about 3,400 compounds, of which about 840 (25%) were called active. Roughly 11% stayed inconclusive and do not appear here.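 The calls were made as follows: active = fitted half-maximal concentration of signal decrease at or below twice the sample's top tested concentration; inconclusive = flat curve between -70 and -30 percent, or poor fit; inactive = flat within 30 percent, signal rise, or potency above limit.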 The list is a sample of the results. Measured potencies and affinities stand elsewhere.

The nature of the experiment: inhibitors of Toxoplasma growth in IFN-γ-primed HeLa – cell-based, ME49Luc, luciferase, 72 h, dose response (AID 1259418). Conditions: T. gondii ME49Luc in IFN-y HeLa, hits give low values, -100% = high-dose IFN-γ control wells; at 19.5 µM unless noted.
Regarding `COc1ccc(CC(=O)N2CCC3(CC2)Nc2ccc(C)c(C)c2-n2cccc23)cc1OC`, the max activity is 11.1% [at 0.68 µM] (inactive). To `Cc1ccc(C)c(-c2coc(-c3ccc(NC(=O)Nc4ccccc4)cc3)n2)c1` belongs 17.8% [at 0.16 µM] (inactive). In the case of `CCOCC1CC2(CCN(C(=O)COc3ccc(C)cc3)CC2)CO1` (stereo unspecified) it was 14.2% (inactive). In the case of `O=C(CC1N=C2c3ccccc3N=C(SCc3cc(=O)n4cc(Cl)ccc4n3)N2C1=O)NC1CCCCC1` (stereo unspecified) it was 36.6% [at 10 µM] (inactive). Consider `FC(F)(F)c1cccc(N2CCN(c3nc(-c4ccc(Cl)cc4)nc4ccccc34)CC2)c1`, for which the max activity was -11.2% [at 0.16 µM] (inactive).

Take `CCc1ccccc1NC(=O)N1CCN(Cc2nc(-c3cccc(Cl)c3)oc2C)CC1`: the max activity is 17.6% [at 10 µM] (inactive). As to `Cc1cccc(NC(=O)N2CCN(Cc3nc(-c4cccc(Cl)c4)oc3C)CC2)c1`, the max activity is 12.6% (inactive). Consider `Cc1oc(-c2cccc(Cl)c2)nc1CN1CCN(C(=O)Nc2cccc(Cl)c2)CC1`, for which the max activity was 10.8% [at 0.35 µM] (inactive). On to `Cc1ccc(Cl)cc1NC(=O)N1CCN(Cc2nc(-c3cccc(Cl)c3)oc2C)CC1`, for which the max activity was 11.1% [at 10 µM] (inactive). Take `CCc1nc(OCC(=O)Nc2cc(C)ccc2C)c2ccccc2n1`: the max activity was 10.4% [at 2.6 µM] (inactive). To `Cc1ccc(CC(=O)N2CCC3(CC2)Nc2cc(F)ccc2-n2cccc23)cc1` belongs -4.79% [at 0.35 µM] (inactive). Take `CC(C)NC(=O)N1CC[C@@H]2[C@H]1c1cc(-c3ccc(F)cc3)ccc1N(C)[C@H]2CO`: the max activity was -31.5% (inactive).

On to `CN1c2ccc(C#Cc3cccnc3)cc2[C@@H]2[C@@H](CCN2C(=O)c2cccc(F)c2)[C@H]1CO`, for which the max activity was 11.4% (inactive). On to `COc1ccc2c(c1)NC1(CCN(C(=O)c3ccccc3F)CC1)c1cccn1-2`, for which the max activity was 8.8% [at 5 µM] (inactive). Regarding `CC(C)NC(=O)N1CC[C@@H]2[C@@H](CO)N(C)c3ccc(-c4ccc(F)cc4)cc3[C@@H]21`, the max activity is 26.2% [at 5 µM] (inactive). `Fc1ccc(N2CCN(c3nc(-c4ccc(Cl)cc4)nc4ccccc34)CC2)cc1`: the max activity is 8.24% (inactive). On to `CCCCC(=O)Nc1ccc(-c2nc(-c3ccc(C)cc3C)co2)cc1`, for which the max activity is 37.3% [at 10 µM] (inactive). As for `Cc1ccc(S(=O)(=O)N2CCC3(CC2)NCCN=C3NCc2ccccc2F)c(C)c1`, the max activity was -12.4% (inactive). To `O=S(=O)(c1cccs1)N1CCC2(CC1)NCCN=C2NCc1ccccc1Cl` belongs -8.05% [at 1.35 µM] (inactive); to `O=C(NCCc1csc(-c2ccccc2)n1)[C@H]1CCCN1C(=O)Cc1ccc(F)cc1`, -17.3% [at 0.16 µM] (inactive); to `CCc1nc(OCC(=O)Nc2ccc(C)cc2C)c2ccccc2n1`, 12.9% [at 10 µM] (inactive).

Regarding `Cc1cc(C)cc(NC(=O)Nc2ccc(-c3nc(-c4ccccc4)co3)cc2)c1`, the max activity was 19.9% [at 1.35 µM] (inactive). On to `Cc1ccc(-c2nc(Cn3nnc(-c4nc(-c5ccc(OC(C)C)cc5)no4)c3C)c(C)o2)cc1`, for which the max activity is 12.6% [at 0.16 µM] (inactive). On to `Cc1cc(C)cc(NC(=O)N2CCN(Cc3nc(-c4ccccc4C)oc3C)CC2)c1`, for which the max activity was 8.24% [at 1.35 µM] (inactive). In the case of `Cc1ccc(Cl)cc1NC(=O)Nc1ccc(-c2nc(-c3ccccc3)co2)cc1` it was -20.1% [at 0.16 µM] (inactive); in that of `Cc1ccc(-c2nc(Cn3nnc(-c4nc(-c5cccc(F)c5)no4)c3C)c(C)o2)cc1`, 3.99% (inactive).

On to `Cc1ccc(C)c(-c2coc(-c3ccc(NC(=O)NCCc4ccccc4)cc3)n2)c1`, for which the max activity was 29.4% (inactive). As to `OC[C@H]1[C@@H](c2ccc(C#Cc3ccccc3F)cc2)[C@@H]2CN(CC3CCOCC3)CCCCN12`, the max activity was 9.11% [at 1.2 µM] (inactive). To `C[C@H]1[C@H](NC(=O)/C(=N\OC(C)(C)C(=O)O)c2csc(N)n2)C(=O)N1S(=O)(=O)O` belongs 14% [at 21 µM] (inactive). In the case of `COc1ccc2c(c1)NC1(CCN(C(=O)Cc3ccccc3C)CC1)c1cccn1-2`, the max activity was -9.29% [at 0.16 µM] (inactive). In the case of `CCc1nc(OCC(=O)Nc2ccc(C)cc2Br)c2ccccc2n1` it was -11.9% [at 2.6 µM] (inactive); in that of `COc1ccc(CCNc2nc(SCc3ccc(F)cc3)nc3ccccc23)cc1OC`, -14.5% [at 5 µM] (inactive); in that of `CCOC(=O)C(=O)Nc1ccc(-c2nc(-c3ccccc3)co2)cc1`, 10.7% [at 5 µM] (inactive). On to `Cc1ccc(-c2nc(Cn3nnc(-c4nc(-c5cccc(Br)c5)no4)c3C)c(C)o2)cc1`, for which the max activity was 7.23% [at 0.16 µM] (inactive). Take `CCOc1ccc(C(=O)N2CCC(C(=O)NCCc3csc(C)n3)CC2)cc1`: the max activity is 13.7% (inactive). As for `Cc1ccc(C)c(-c2coc(-c3ccc(NC(=O)Cc4cccs4)cc3)n2)c1`, the max activity is 19.4% (inactive). For the compound `O=C(CC1N=C2c3ccccc3N=C(SCc3cc(=O)n4ccccc4n3)N2C1=O)NCc1ccc(F)cc1` (stereo unspecified), the max activity is 17.7% [at 2.6 µM] (inactive). In the case of `COc1ccc(CCC(=O)N2CCC3(CC2)Nc2cc(F)ccc2-n2cccc23)cc1`, the max activity is 14.7% [at 0.68 µM] (inactive). Take `O=C(Nc1ccc(-c2nc(-c3cccc(Br)c3)co2)cc1)Nc1ccc2c(c1)OCCO2`: the max activity was 9.52% [at 0.16 µM] (inactive).

On to `Cc1ccc(-c2nc(CN3CCN(C(=O)Nc4cccc(C)c4C)CC3)c(C)o2)cc1`, for which the max activity is 12.5% [at 10 µM] (inactive). For the compound `CCCCNc1nc(-c2ccc(OC)cc2)nc2ccccc12`, the max activity is 22.7% (inactive).

With `COc1ccc(CNc2nc(-c3ccc(OC)cc3)nc3ccccc23)cc1`, the max activity is -17.8% [at 10 µM] (inactive).

Turning to `COc1ccc(-c2nc(NCCN(Cc3ccco3)C3CCCC3)c3ccccc3n2)cc1`, the max activity was -27.6% [at 2.6 µM] (inactive). In the case of `COc1ccc(-c2nc(NCc3ccccc3)c3ccccc3n2)cc1` it was 16.2% (inactive); in that of `COc1ccc(-c2nc(NCCC(C)C)c3ccccc3n2)cc1`, -29.2% [at 0.68 µM] (inactive); in that of `CCCNc1nc(-c2ccc(OC)cc2)nc2ccccc12`, -34.8% [at 0.35 µM] (inactive). In the case of `CN(CCNc1nc(-c2ccc(Cl)cc2)nc2ccccc12)C1CCCCC1` it was -24.3% [at 2.6 µM] (inactive); in that of `COc1ccc(-c2nc(NCCCc3ccccc3)c3ccccc3n2)cc1`, -17% [at 1.35 µM] (inactive). In the case of `Cc1ccc2[nH]cc(CCNC(=O)c3cc(-c4ccccn4)nc4ccccc34)c2c1` it was 11.1% (inactive); in that of `CCCCN(C)C(=O)Cn1c(=O)c(S(=O)(=O)c2ccccc2)cc2ccccc21`, 11.6% (inactive); in that of `Cc1ccc(-c2coc(-c3ccc(NC(=O)Nc4ccc5c(c4)OCO5)cc3)n2)c(C)c1`, 49.1% (inactive). With `Cc1ccc(C(=O)N2CCC3(CC2)Nc2cc(F)ccc2-n2cccc23)cc1`, the max activity is 6.63% [at 0.16 µM] (inactive).

As to `CSc1ccc(CNC(=O)COc2nc(C)nc3ccccc23)cc1`, the max activity was -10.1% [at 5 µM] (inactive).

Take `CCOc1ccc(NC(=O)N2CCc3nc(-c4cccc(OC)c4)sc3C2)cc1`: the max activity was 6.38% (inactive). Consider `COc1ccc(-c2nc(Cn3nnc(-c4nc(-c5ccc(F)cc5)no4)c3C)c(C)o2)cc1`, for which the max activity is -9.56% [at 5 µM] (inactive). Turning to `COc1ccc(-c2nc(NCCc3ccccc3)c3ccccc3n2)cc1`, the max activity was -16% [at 10 µM] (inactive).

For the compound `COc1ccc(-c2nc(NCCc3cc(OC)ccc3OC)c3ccccc3n2)cc1`, the max activity was 10.1% (inactive). Regarding `CCOC(=O)C1CCN(c2nc(-c3ccc(OC)cc3)nc3ccccc23)CC1`, the max activity was -8.44% [at 0.68 µM] (inactive). Take `Cc1nc(-c2ccc(C(=O)N3CCC(C)CC3)cc2)cs1`: the max activity is 19% (inactive). For the compound `COc1ccc(Cl)cc1NC(=O)CN1CCC2(CC1)N=C(c1cccc(F)c1)C(=O)N2`, the max activity was 7.5% [at 5 µM] (inactive). As to `CCOc1ccc(C(=O)N2CCC3(CC2)Nc2cc(OC)ccc2-n2cccc23)cc1`, the max activity was 8.9% (inactive). Take `COc1ccc(NC(=O)COc2nc(C)nc3ccccc23)c(OC)c1`: the max activity was 17.4% [at 0.16 µM] (inactive). Regarding `Cc1ccc(CN2CC3CN(Cc4cccc(F)c4)CC3C2)s1` (stereo unspecified), the max activity was 10.1% (inactive). With `O=S(=O)(c1ccc(F)cc1)N1C[C@@H]2N[C@H](C1)C2c1ccc(/C=C/c2ccccc2)cc1` (stereo partly specified), the max activity was 26.3% (inactive). To `COc1ccc(OC)c(NC(=O)Nc2ccc(-c3nc(-c4cc(C)ccc4C)co3)cc2)c1` belongs -12.9% [at 0.35 µM] (inactive); to `Cc1nc(OCC(=O)Nc2ccccc2C(F)(F)F)c2ccccc2n1`, 21.7% [at 0.16 µM] (inactive); to `CCN1CCO[C@@H]2CN(C(=O)CC3Cc4ccccc4C3)C[C@@H]2C1`, 43.5% (inactive).

Consider `Cc1ccc(C)c(C(=O)Nc2ccc3c(c2)CCC(=O)N3)c1`, for which the max activity was -6.43% [at 1.35 µM] (inactive).

For `O=C1CCc2cc(NC(=O)c3ccc(C(F)(F)F)cc3)ccc2N1`, the max activity was -7.37% [at 1.35 µM] (inactive). As to `Cc1ccc(CC(=O)Nc2ccc3c(c2)CCC(=O)N3)cc1`, the max activity was 7.74% (inactive). In the case of `O=C1CCc2cc(NC(=O)C(F)(F)F)ccc2N1` it was -12.7% [at 2.6 µM] (inactive); in that of `O=C1CCc2cc(NC(=O)c3ccc(OC(F)(F)F)cc3)ccc2N1`, -8.43% [at 0.35 µM] (inactive); in that of `Cc1ccc(C(=O)Nc2ccc3c(c2)CCC(=O)N3)c(C)c1`, 42% (inactive). For `CC(C)N1CCN(CC#N)C2(CCN(C(=O)c3ccc[nH]3)C2)C1=O` (stereo unspecified), the max activity is 43.6% (inactive). To `COc1ccc(CC(=O)Nc2ccc(-c3nc(-c4ccccc4)co3)cc2)cc1` belongs -7.29% [at 1.35 µM] (inactive); to `CCOc1ccccc1-c1nc(CN(c2ccc(OC)cc2)S(=O)(=O)c2ccccc2)c(C)o1`, 7.8% (inactive).

These data come from PubChem BioAssay AID1259418 (Broad Institute, 2018).
